Measured values: ChEMBL document CHEMBL3988442, “University of Dundee, Small-Polar-MMV Screening Library” (2021)
Screen size: about 66,000 compounds; about 960 (1.5%) showed an effect of 50% or more. Only a selection was taken, and strong results are over-represented in it overall.

Test system: Trypanosoma brucei
Assay: Trypanosoma brucei 72 hour study
Format: functional, organism-based
Set-up: scale not given: in the data most compounds retested in dose-response had high values

With `Cc1cccn2cc(CNCc3cccc4c3OCCCO4)nc12` the “Percent Effect” value (30.3 µM, […]) was 17.5%.

With `CCC[C@]12CN3C[C@](CCC)(CN(C1)C3c1[nH]c(=O)[nH]c(=O)c1C)C2=O` (some centres not stated) the “Percent Effect” value (30 µM, 30.03 µM) was -52.93%.

`CCc1noc(C2CCCCN2C(=O)c2cc(C)n(C)n2)n1` (configuration not stated) was tested, and the “Percent Effect” value (30.3 µM, […]) was -3.284%.

In the case of `Cc1csc(C2CCCCN2C(=O)c2cc(C(C)C)[nH]n2)n1` (configuration not stated), the “Percent Effect” value (10 µM) is reported as -49.47%.

For `Cc1cccc(NC(=O)c2[nH]nc(C(C)C)c2Br)n1`, the “Percent Effect” value (30.3 µM, […]) was 56.85% and the “Percent Effect” value (10 mM, 10 mM as filed; unlikely as a test dose) was 8.768%.

With `CC(C)c1n[nH]c(C(=O)Nc2ccnn2C(C)C)c1Br` the “Percent Effect” value (30 µM, 30.03 µM) was -7.131%.

In the case of `CC(C)c1n[nH]c(C(=O)Nc2ccccn2)c1Br`, the “Percent Effect” value (30.3 µM, […]) is reported as 50.04% and the “Percent Effect” value (10 mM, 10 mM as filed; unlikely as a test dose) is reported as -45.45%.

In the case of `COc1ncccc1NC(=O)c1[nH]nc(C(C)C)c1Br`, the “Percent Effect” value (30 µM, 30.03 µM) is reported as 7.14%.

For `CC(C)c1n[nH]c(C(=O)Nc2ccncc2)c1Br`, the “Percent Effect” value (30 µM, 30.03 µM) was -10.71%.

In the case of `Cc1ccnc(NC(=O)c2[nH]nc(C(C)C)c2Br)c1`, the “Percent Effect” value (30.3 µM, […]) is reported as 57.19% and the “Percent Effect” value (10 mM, 10 mM as filed; unlikely as a test dose) is reported as -20%.

For `CC(C)c1n[nH]c(C(=O)Nc2cc[nH]n2)c1Br`, the “Percent Effect” value (30 µM, 30.03 µM) was -42.25%.

With `CC(C)c1n[nH]c(C(=O)NC(C)c2ccncc2)c1Br` (configuration not stated) the “Percent Effect” value (30.3 µM, […]) was 20.51% and the “Percent Effect” value (10 mM, 10 mM as filed; unlikely as a test dose) was -71.89%.

In the case of `COc1ccccc1NC(=O)c1[nH]nc(C(C)C)c1Br`, the “Percent Effect” value (30 µM, 30.03 µM) is reported as -9.686%.

With `CCOC[C@]12COC[C@H]1CN(Cc1ccc(F)c(F)c1)C2.O=C(O)C(F)(F)F` the “Percent Effect” value (30.3 µM, […]) was 6.986%.

In the case of `CS(=O)(=O)N[C@H]1CN(C(=O)c2cscn2)[C@@H]2CCCO[C@H]12`, the “Percent Effect” value (30 µM, 30.03 µM) is reported as 28.48%.

With `CNC(=O)[C@H]1C[C@@H]2CN(C(=O)c3ccccn3)C[C@@H]2N1S(C)(=O)=O.O=C(O)C(F)(F)F` the “Percent Effect” value (30.3 µM, […]) was -16.02%.

For `CN1CCCC(CCC(=O)NCCc2nnc(N)s2)C1` (configuration not stated), the “Percent Effect” value (30 µM, 30.03 µM) was 1.066%.

`Cc1ccc(C(=O)N2CCC3(CC2)CCN(CCN(C)C)C3=O)cn1.O=C(O)C(F)(F)F.O=C(O)C(F)(F)F` was tested, and the “Percent Effect” value (30.3 µM, […]) was -7.554%.

In the case of `COCc1nc(C(=O)NS(=O)(=O)c2c(C)c(C)cc(C)c2C)cs1`, the “Percent Effect” value (30.3 µM, […]) is reported as -6.08%.

With `O=C(N1CCOCC1)[C@@]12CCO[C@@H]1CCN(C1CCOCC1)C2.O=C(O)C(F)(F)F` the “Percent Effect” value (30 µM, 30.03 µM) was -13.03%.

For `CN(C)C(=O)C1OC2(CCN(c3ncc(F)cn3)CC2)c2ccccc21.O=C(O)C(F)(F)F` (configuration not stated), the “Percent Effect” value (30 µM, 30.03 µM) was -1.93%.

For `COc1ccc(-c2nnsc2C(=O)N2CCC(C(N)=O)CC2)cc1`, the “Percent Effect” value (30.3 µM, […]) was 7.87%.

In the case of `Cc1ccsc1CN1CC[C@H]2OCC[C@@]2(C(=O)N2CCCO2)C1.O=C(O)C(F)(F)F`, the “Percent Effect” value (30.3 µM, […]) is reported as -14.02%.

In the case of `CCCC(N)CNS(=O)(=O)Cc1cccc(C#N)c1.Cl` (configuration not stated), the “Percent Effect” value (30.3 µM, […]) is reported as 63.71%.

In the case of `Cc1ccccc1C(O)CNS(=O)(=O)Cc1cccc(C#N)c1` (configuration not stated), the “Percent Effect” value (30.3 µM, […]) is reported as 7.529%.

In the case of `N#Cc1cccc(CS(=O)(=O)NCC(O)Cc2ccccc2)c1` (configuration not stated), the “Percent Effect” value (30 µM, 30.03 µM) is reported as -15.65%.

In the case of `CCO[C@H]1CO[C@@]2(CCCN(Cc3scnc3C)C2)C1.O=C(O)C(F)(F)F`, the “Percent Effect” value (30 µM, 30.03 µM) is reported as -66.13%.

In the case of `Cc1nc(C)n(CC2CCCN2Cc2ccn(-c3ccccc3)n2)n1` (configuration not stated), the “Percent Effect” value (30.3 µM, […]) is reported as 99.84%.

In the case of `Fc1cccc(-n2ccc(CN3CCCC3Cn3cccn3)n2)c1` (configuration not stated), the “Percent Effect” value (10 µM) is reported as -58.75%.

For `Cc1nc(C)n(CC2CCCN2Cc2cn(-c3ccccc3)nn2)n1` (configuration not stated), the “Percent Effect” value (30 µM, 30.03 µM) was -3.712%.

In the case of `c1ccc(-n2ccc(CN3CCCC3Cn3cccn3)n2)cc1` (configuration not stated), the “Percent Effect” value (30.3 µM, […]) is reported as 99.68%.

In the case of `Cc1nc(C)n(CC2CCCN2Cc2ccccn2)n1` (configuration not stated), the “Percent Effect” value (30.3 µM, […]) is reported as 5.601%.

For `c1ccc(-n2ccc(CN3CCCC3Cn3cncn3)n2)cc1` (configuration not stated), the “Percent Effect” value (10 µM) was -54.26%.

In the case of `O=C(CCN1C[C@@H]2CC[C@H]1C2)N1CCN(c2cccc(Cl)c2)C(=O)C1`, the “Percent Effect” value (30.3 µM, […]) is reported as -18.65%.

In the case of `CN1CCN(C2COC3(CCN(c4ccc(C#N)cc4)CC3)C2)CC1.O=C(O)C(F)(F)F` (configuration not stated), the “Percent Effect” value (30.3 µM, […]) is reported as -31.63%.

For `NC(=O)NCC(=O)N1CCCC(OCc2cccnc2)C1` (configuration not stated), the “Percent Effect” value (30 µM, 30.03 µM) was -86.17%.

With `O=C(Cn1ccnc1)N1CCCC(OCc2cccnc2)C1` (configuration not stated) the “Percent Effect” value (30 µM, 30.03 µM) was -76.95%.

`NC(=O)CN1CCC(C(=O)N2CCCC(OCc3cccnc3)C2)CC1` (configuration not stated) was tested, and the “Percent Effect” value (30 µM, 30.03 µM) was 52.75%.

For `CCC(NC(=O)CC1CCN(C(C)C)CC1)c1cn2cccnc2n1` (configuration not stated), the “Percent Effect” value (30 µM, 30.03 µM) was -16.96%.

In the case of `CN1[C@@H](C(=O)NCC2CC2)C[C@@H]2CN(Cc3ccsc3)C[C@@H]21.O=C(O)C(F)(F)F.O=C(O)C(F)(F)F`, the “Percent Effect” value (30.3 µM, […]) is reported as -75.19%.

`O=C1c2cnc(N3CCOCC3)nc2CN1Cc1cccc(F)c1` was tested, and the “Percent Effect” value (30 µM, 30.03 µM) was -25.27%.

For `Cc1cc(OCCC(=O)Nc2cccc(F)c2)nnc1C`, the “Percent Effect” value (30 µM, 30.03 µM) was 46.79%.

`Cc1cc(OCC(=O)NCc2ccc(F)cc2)nnc1C` was tested, and the “Percent Effect” value (30 µM, 30.03 µM) was 16.49%.

With `Cc1cc(OCCC(=O)NCc2ccc(F)cc2)nnc1C` the “Percent Effect” value (30 µM, 30.03 µM) was 71.51%.

With `Cc1noc(C)c1CN1CCC2(CC1)C(c1ccccc1)CC(=O)N2C.O=C(O)C(F)(F)F` (configuration not stated) the “Percent Effect” value (30.3 µM, […]) was -57.86%.

With `COc1ccc(CC(=O)N2C[C@H]3CN(Cc4ccccn4)C[C@H]3C2)cc1.O=C(O)C(F)(F)F` the “Percent Effect” value (30.3 µM, […]) was -4.643%.

For `Cc1occc1C(=O)N1CCCN(Cc2nccn2C)CC1`, the “Percent Effect” value (30.3 µM, […]) was 4.115%.

For `Cc1occc1C(=O)N1CCCN(Cc2nccn2C(C)C)CC1`, the “Percent Effect” value (30.3 µM, […]) was 53.23%.
